Assay results: PMC7862700, “An all-to-all approach to the identification of sequence-specific readers for epigenetic DNA modifications on cytosine”

Tests used:
Assay in all cases: DAPPL (digital affinity profiling via proximity ligation, sequencing); 10 mM Tris-HCl pH 7.5, 50 mM NaCl, 1 mM DTT, 4% glycerol, room temperature, 30 min; GST-TFs on glutathione beads, 16-mer random dsDNA library, 0.1% formaldehyde crosslink after washing; high values mean tight binding
Conditions in all cases: protein: recombinant; tags: N-terminal GST; dsDNA, one strand shown
ERF = target: T1, ERF (Homo sapiens, UniProt P50548 1-548)
T1 sequence: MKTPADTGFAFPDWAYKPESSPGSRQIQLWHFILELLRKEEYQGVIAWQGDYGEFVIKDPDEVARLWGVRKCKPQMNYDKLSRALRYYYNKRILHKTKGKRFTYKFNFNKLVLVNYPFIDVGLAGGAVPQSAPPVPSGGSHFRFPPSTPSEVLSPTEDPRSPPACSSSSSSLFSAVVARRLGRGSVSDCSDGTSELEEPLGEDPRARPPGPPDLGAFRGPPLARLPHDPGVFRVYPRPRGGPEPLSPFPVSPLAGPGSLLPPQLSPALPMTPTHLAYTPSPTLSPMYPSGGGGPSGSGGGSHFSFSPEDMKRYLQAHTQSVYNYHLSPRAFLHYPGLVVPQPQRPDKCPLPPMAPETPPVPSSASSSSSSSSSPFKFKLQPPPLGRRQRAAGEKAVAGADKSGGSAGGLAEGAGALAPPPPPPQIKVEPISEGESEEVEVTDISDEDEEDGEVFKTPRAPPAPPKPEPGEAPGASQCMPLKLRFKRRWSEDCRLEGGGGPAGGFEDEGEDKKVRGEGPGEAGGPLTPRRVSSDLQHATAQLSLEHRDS
In short: (§1)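 In yeast, human transcription factors were expressed with a GST fusion, then pulled down on glutathione beads and given DNA barcodes. Pooled with a tag-only sample, they were exposed to 200 nmole of a 16-mer random double-stranded DNA library (Tris/NaCl/DTT/glycerol buffer, room temperature, 30 min), washed, crosslinked with 0.1% formaldehyde, proximity-ligated using BsaI/T4 ligase for 1 h at 37 °C, PCR-amplified and read on an Illumina NextSeq500. Each hexamer's frequency of reads for a factor, divided by the matching frequency for the tag-only sample, gives the binding signal.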

ETV3L = target: T2, ETV3L (Homo sapiens, UniProt Q6ZN32 1-361)
T2 sequence: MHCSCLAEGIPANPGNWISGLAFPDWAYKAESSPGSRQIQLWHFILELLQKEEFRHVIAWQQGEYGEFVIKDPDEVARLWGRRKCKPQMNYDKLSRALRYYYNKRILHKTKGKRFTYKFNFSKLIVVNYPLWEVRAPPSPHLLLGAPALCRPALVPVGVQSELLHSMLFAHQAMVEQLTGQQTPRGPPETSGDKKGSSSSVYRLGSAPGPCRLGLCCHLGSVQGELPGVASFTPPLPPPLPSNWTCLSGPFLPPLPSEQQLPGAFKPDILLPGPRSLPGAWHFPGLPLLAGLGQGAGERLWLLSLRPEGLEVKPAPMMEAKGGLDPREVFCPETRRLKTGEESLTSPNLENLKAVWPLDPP
In short: as §1

ETS2 = target: T3, ETS2 (Homo sapiens, UniProt P15036 1-469)
T3 sequence: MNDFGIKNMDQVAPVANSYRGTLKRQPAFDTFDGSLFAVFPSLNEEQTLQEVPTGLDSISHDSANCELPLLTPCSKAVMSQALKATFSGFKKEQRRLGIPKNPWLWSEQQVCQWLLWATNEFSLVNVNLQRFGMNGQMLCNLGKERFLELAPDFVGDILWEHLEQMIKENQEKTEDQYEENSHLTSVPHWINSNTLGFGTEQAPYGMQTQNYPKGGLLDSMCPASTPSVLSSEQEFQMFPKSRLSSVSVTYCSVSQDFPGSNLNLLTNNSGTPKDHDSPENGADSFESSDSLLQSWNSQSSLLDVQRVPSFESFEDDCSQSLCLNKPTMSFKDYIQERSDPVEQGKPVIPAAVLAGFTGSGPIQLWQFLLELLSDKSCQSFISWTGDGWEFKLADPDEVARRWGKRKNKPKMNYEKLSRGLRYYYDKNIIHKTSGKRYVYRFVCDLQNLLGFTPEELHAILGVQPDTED
In short: as §1

SPDEF = target: T4, SPDEF (Homo sapiens, UniProt O95238 1-335)
T4 sequence: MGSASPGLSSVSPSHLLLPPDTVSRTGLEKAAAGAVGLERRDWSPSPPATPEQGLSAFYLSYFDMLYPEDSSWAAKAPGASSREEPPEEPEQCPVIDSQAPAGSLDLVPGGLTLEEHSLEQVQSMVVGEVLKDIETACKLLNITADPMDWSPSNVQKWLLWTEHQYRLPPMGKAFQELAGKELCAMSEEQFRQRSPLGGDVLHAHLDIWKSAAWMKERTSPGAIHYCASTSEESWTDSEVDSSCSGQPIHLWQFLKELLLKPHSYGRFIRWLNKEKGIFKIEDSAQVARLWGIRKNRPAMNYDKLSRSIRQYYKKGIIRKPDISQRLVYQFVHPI
In short: as §1

ETV7 = target: T5, ETV7 (Homo sapiens, UniProt Q9Y603 1-341)
T5 sequence: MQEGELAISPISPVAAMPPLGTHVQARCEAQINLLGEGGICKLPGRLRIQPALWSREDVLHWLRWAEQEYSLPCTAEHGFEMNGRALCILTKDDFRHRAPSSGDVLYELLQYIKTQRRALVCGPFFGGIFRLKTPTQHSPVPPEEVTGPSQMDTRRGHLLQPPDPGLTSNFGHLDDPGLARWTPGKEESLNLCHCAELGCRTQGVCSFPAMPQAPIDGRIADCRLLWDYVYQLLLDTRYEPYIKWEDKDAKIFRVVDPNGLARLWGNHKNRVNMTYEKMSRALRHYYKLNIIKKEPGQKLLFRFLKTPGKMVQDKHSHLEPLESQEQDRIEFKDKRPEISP
In short: as §1

ELF5 = target: T6, ELF5 (Homo sapiens, UniProt Q9UKW6-2 1-255)
T6 sequence: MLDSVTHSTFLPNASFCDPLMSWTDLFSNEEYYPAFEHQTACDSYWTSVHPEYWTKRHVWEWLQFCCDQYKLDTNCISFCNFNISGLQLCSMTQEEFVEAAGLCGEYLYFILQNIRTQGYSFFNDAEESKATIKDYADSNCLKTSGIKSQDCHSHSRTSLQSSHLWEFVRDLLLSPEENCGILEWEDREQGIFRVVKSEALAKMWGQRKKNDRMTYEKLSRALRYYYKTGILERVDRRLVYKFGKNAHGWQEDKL
In short: as §1

ETV3 = target: T7, ETV3 (Homo sapiens, UniProt P41162-2 1-143)
T7 sequence: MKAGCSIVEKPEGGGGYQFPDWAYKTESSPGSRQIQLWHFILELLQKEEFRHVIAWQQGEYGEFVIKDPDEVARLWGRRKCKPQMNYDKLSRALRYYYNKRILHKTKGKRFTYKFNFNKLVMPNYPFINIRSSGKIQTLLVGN
In short: as §1

ETV6 = ETV6 (Homo sapiens, UniProt P41212 1-452)
In short: as §1

Sequence of ETV6 (P41212 whole entry): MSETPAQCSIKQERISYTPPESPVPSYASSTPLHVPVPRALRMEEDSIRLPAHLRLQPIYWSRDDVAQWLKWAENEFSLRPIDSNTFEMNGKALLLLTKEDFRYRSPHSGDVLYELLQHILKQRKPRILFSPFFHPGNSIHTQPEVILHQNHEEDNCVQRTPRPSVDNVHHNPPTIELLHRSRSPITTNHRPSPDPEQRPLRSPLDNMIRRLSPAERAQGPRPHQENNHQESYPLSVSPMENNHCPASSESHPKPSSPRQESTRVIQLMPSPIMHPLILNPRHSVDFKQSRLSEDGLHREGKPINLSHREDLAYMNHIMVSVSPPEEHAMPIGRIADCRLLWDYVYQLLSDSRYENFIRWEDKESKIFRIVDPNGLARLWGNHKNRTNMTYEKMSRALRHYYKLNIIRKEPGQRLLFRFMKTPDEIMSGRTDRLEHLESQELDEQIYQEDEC

Row | Sequence | binding signal (ERF) | binding signal (ETV3L) | binding signal (ETS2) | binding signal (SPDEF) | binding signal (ETV7) | binding signal (ELF5) | binding signal (ETV3) | binding signal (ETV6)
1 | ACCGAC | 1.29 fold enrichment (6-mer frequency, TF over GST control) | 1.44 fold enrichment (6-mer frequency, TF over GST control) | 1.38 fold enrichment (6-mer frequency, TF over GST control) | 1.37 fold enrichment (6-mer frequency, TF over GST control) | 1.25 fold enrichment (6-mer frequency, TF over GST control) | 1.25 fold enrichment (6-mer frequency, TF over GST control) | 1.27 fold enrichment (6-mer frequency, TF over GST control) | 1.41 fold enrichment (6-mer frequency, TF over GST control)
2 | GTTTAA | 1.21 fold enrichment (6-mer frequency, TF over GST control) | 1.24 fold enrichment (6-mer frequency, TF over GST control) | 1.15 fold enrichment (6-mer frequency, TF over GST control) | 1.05 fold enrichment (6-mer frequency, TF over GST control) | 1.21 fold enrichment (6-mer frequency, TF over GST control) | 1.17 fold enrichment (6-mer frequency, TF over GST control) | 1.13 fold enrichment (6-mer frequency, TF over GST control) | 1.13 fold enrichment (6-mer frequency, TF over GST control)
3 | CGATCT | 1.17 fold enrichment (6-mer frequency, TF over GST control) | 1.32 fold enrichment (6-mer frequency, TF over GST control) | 1.32 fold enrichment (6-mer frequency, TF over GST control) | 1.25 fold enrichment (6-mer frequency, TF over GST control) | 1.42 fold enrichment (6-mer frequency, TF over GST control) | 1.27 fold enrichment (6-mer frequency, TF over GST control) | 1.24 fold enrichment (6-mer frequency, TF over GST control) | 1.2 fold enrichment (6-mer frequency, TF over GST control)
4 | TATCGT | 1.28 fold enrichment (6-mer frequency, TF over GST control) | 1.08 fold enrichment (6-mer frequency, TF over GST control) | 1.11 fold enrichment (6-mer frequency, TF over GST control) | 1.07 fold enrichment (6-mer frequency, TF over GST control) | 1.08 fold enrichment (6-mer frequency, TF over GST control) | 1.08 fold enrichment (6-mer frequency, TF over GST control) | 1.15 fold enrichment (6-mer frequency, TF over GST control) | 1.12 fold enrichment (6-mer frequency, TF over GST control)
5 | TCTTGC | 1.4 fold enrichment (6-mer frequency, TF over GST control) | 1.36 fold enrichment (6-mer frequency, TF over GST control) | 1.35 fold enrichment (6-mer frequency, TF over GST control) | 1.33 fold enrichment (6-mer frequency, TF over GST control) | 1.38 fold enrichment (6-mer frequency, TF over GST control) | 1.34 fold enrichment (6-mer frequency, TF over GST control) | 1.47 fold enrichment (6-mer frequency, TF over GST control) | 1.18 fold enrichment (6-mer frequency, TF over GST control)
6 | CCTTAA | 1.29 fold enrichment (6-mer frequency, TF over GST control) | 1.44 fold enrichment (6-mer frequency, TF over GST control) | 1.29 fold enrichment (6-mer frequency, TF over GST control) | 1.44 fold enrichment (6-mer frequency, TF over GST control) | 1.21 fold enrichment (6-mer frequency, TF over GST control) | 1.44 fold enrichment (6-mer frequency, TF over GST control) | 1.35 fold enrichment (6-mer frequency, TF over GST control) | 1.26 fold enrichment (6-mer frequency, TF over GST control)
7 | CTGCCT | 1.23 fold enrichment (6-mer frequency, TF over GST control) | 1.26 fold enrichment (6-mer frequency, TF over GST control) | 1.16 fold enrichment (6-mer frequency, TF over GST control) | 1.31 fold enrichment (6-mer frequency, TF over GST control) | 1.36 fold enrichment (6-mer frequency, TF over GST control) | 1.29 fold enrichment (6-mer frequency, TF over GST control) | 1.23 fold enrichment (6-mer frequency, TF over GST control) | 1.31 fold enrichment (6-mer frequency, TF over GST control)
8 | CGAATA | 1.19 fold enrichment (6-mer frequency, TF over GST control) | 1.2 fold enrichment (6-mer frequency, TF over GST control) | 1.12 fold enrichment (6-mer frequency, TF over GST control) | 1.1 fold enrichment (6-mer frequency, TF over GST control) | 1.18 fold enrichment (6-mer frequency, TF over GST control) | 1.11 fold enrichment (6-mer frequency, TF over GST control) | 1.21 fold enrichment (6-mer frequency, TF over GST control) | 1.18 fold enrichment (6-mer frequency, TF over GST control)
9 | GTATAT | 1.11 fold enrichment (6-mer frequency, TF over GST control) | 1.16 fold enrichment (6-mer frequency, TF over GST control) | 1.14 fold enrichment (6-mer frequency, TF over GST control) | 1.37 fold enrichment (6-mer frequency, TF over GST control) | 1.13 fold enrichment (6-mer frequency, TF over GST control) | 1.15 fold enrichment (6-mer frequency, TF over GST control) | 1.25 fold enrichment (6-mer frequency, TF over GST control) | 1.09 fold enrichment (6-mer frequency, TF over GST control)
